The source of these data is PubChem BioAssay (NCATS).

The subject of one experiment is CAOV3. As to the kind of experiment: Primary qHTS to identify gynecologic anti-cancer compounds using libraries of approved drugs and bioactive compounds (AID 1345084). Note: nearly all actives have a fitted effect of over 55% in size. Note: potency is the fitted concentration of half-maximal effect. The settings on record: Gynecologic cancer cell panel viability, ATPlite luminescence, 48 h; series mostly up to 57.5 µM. The procedure, abridged: (§1)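 ATP-based viability (ATPlite), 1,000 cells/well, 16 h pre-incubation, 48 h compound at 37 C, 5% CO2, 15 min RT before read.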
(In general: qHTS replaces the single test concentration by a dilution series.)

The subject of the next experiment is Es-2. The experiment is described as above. Particulars: Gynecologic cancer cell panel viability, ATPlite luminescence, 48 h; series mostly up to 57.5 µM. The procedure, abridged:
as §1
In general terms: In ATP-based viability assays light output follows the ATP content of the culture.

Another experiment deals with JEG-3. Described as above. Particulars: Gynecologic cancer cell panel viability, ATPlite luminescence, 48 h; series mostly up to 57.5 µM. The procedure, abridged:
as §1

For another experiment, the system named is OV90. The description is as above. Particulars: Gynecologic cancer cell panel viability, ATPlite luminescence, 48 h; series mostly up to 57.5 µM. The procedure, abridged:
as §1

In another experiment the test system is PA-1. Described as above. The settings on record: Gynecologic cancer cell panel viability, ATPlite luminescence, 48 h; series mostly up to 57.5 µM. The procedure, abridged: as §1
The subject of another experiment is Tov112D. Described as above. Particulars: Gynecologic cancer cell panel viability, ATPlite luminescence, 48 h; series mostly up to 57.5 µM. The procedure, abridged: as §1
The next experiment relates to C33A. Described as above. Particulars: Gynecologic cancer cell panel viability, ATPlite luminescence, 48 h; series mostly up to 57.5 µM. The procedure, abridged: as §1
A further experiment deals with CASKI. Described as above. The settings on record: Gynecologic cancer cell panel viability, ATPlite luminescence, 48 h; series mostly up to 57.5 µM. A digest of the protocol: as §1
For the next experiment, the system named is HeLa. The experiment is described as above. Particulars: Gynecologic cancer cell panel viability, ATPlite luminescence, 48 h; series mostly up to 57.5 µM. The procedure, abridged:
as §1

In a further experiment the test system is Hek293T. Described as above. The settings on record: Gynecologic cancer cell panel viability, ATPlite luminescence, 48 h, control line for the selectivity index; series mostly up to 57.5 µM. The procedure, abridged:
as §1

The subject of a further experiment is Tov-21-G. Described as above. Particulars: Gynecologic cancer cell panel viability, ATPlite luminescence, 48 h; series mostly up to 57.5 µM. A digest of the protocol: as §1
For a further experiment, the system named is astro. As to the kind of experiment: Drug repurposing screens with cells derived from glioblastoma tumor samples (AID 1345199). Note: nearly all actives have a fitted effect of over 40% in size. Note: potency is the fitted concentration of half-maximal effect. Particulars: viability, ATP luminescence, 48 h; series mostly up to 45.9 µM. A digest of the protocol:
(§2)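 Primary testing used CD133+ neurospheres from four GBM patients, seven concentrations, 48 h exposure and ATP-based viability; confirmation added three slower-growing patient lines.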

The test system of another experiment is SKOV3. As to the kind of experiment: Primary qHTS to identify gynecologic anti-cancer compounds using libraries of approved drugs and bioactive compounds (AID 1345084). Note: nearly all actives have a fitted effect of over 55% in size. Note: potency is the fitted concentration of half-maximal effect. Particulars: Gynecologic cancer cell panel viability, ATPlite luminescence, 48 h; series mostly up to 57.5 µM. A digest of the protocol:
as §1

A short description of experiment [1]: Drug repurposing screens with cells derived from glioblastoma tumor samples (AID 1345199). Note: nearly all actives have a fitted effect of over 40% in size. Note: potency is the fitted concentration of half-maximal effect. The settings on record: GBM patient neurospheres viability, ATP luminescence, 48 h; Potency: tumour line A unless noted; series mostly up to 45.9 µM. A digest of the protocol:
as §2

The target in experiment [2] is Nuclear receptor subfamily 1 group I member 2 (Rattus norvegicus) (UniProt Q9R1A7). As to the kind of experiment: qHTS assay for small molecule activators of the rat pregnane X receptor (rPXR) signaling pathway (AID 651751; call rule not given here; note: 0% is about no effect). Particulars: rPXR reporter cells, luciferase (One-Glo), 24 h.
Chain of Nuclear receptor subfamily 1 group I member 2 (Rattus norvegicus) (Q9R1A7 whole entry, looked up): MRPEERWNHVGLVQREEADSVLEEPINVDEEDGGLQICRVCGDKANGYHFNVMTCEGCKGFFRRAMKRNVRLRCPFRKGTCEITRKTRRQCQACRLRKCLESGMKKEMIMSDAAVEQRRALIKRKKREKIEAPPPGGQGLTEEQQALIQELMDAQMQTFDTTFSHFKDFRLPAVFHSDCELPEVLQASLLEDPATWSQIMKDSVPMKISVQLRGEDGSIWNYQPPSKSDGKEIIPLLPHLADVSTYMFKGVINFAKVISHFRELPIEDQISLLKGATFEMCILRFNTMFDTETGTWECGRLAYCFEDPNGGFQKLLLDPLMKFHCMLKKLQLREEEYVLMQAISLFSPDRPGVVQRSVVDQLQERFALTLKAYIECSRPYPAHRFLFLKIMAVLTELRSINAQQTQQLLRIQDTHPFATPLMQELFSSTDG
A short description of experiment [3]: qHTS assay for small molecule activators of the human pregnane X receptor (PXR) signaling pathway (AID 720659; call rule not given here; note: 0% is about no effect).
A short description of experiment [4]: qHTS assay to identify inhibitors of the type 1 interferon - major histocompatibility complex class I in skeletal muscle: Counter screen cell viability and HiBit confirmation (AID 1347412). For activity change, negative = inhibition: % is set by controls: 0 for no effect and ±100 for the full control effect. For all read-outs here: nearly all actives have a fitted effect of over 60% in size. Note: potency is the fitted concentration of half-maximal effect. Particulars: iHSKM muscle cells + IFN-b, HiBiT or CellTiter-Glo, 24 h; for activity change, negative = inhibition: at 45.9 µM (top of the series). A digest of the protocol:
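Human myoblast knock-in line, 4.0 ng/ml IFN-beta stimulation, 24 h compound treatment. Endpoints: HiBiT lytic luminescence (HLA-B level) and CellTiter Glo (ATP). Dosing 12 concentrations, 3-fold steps, 46 uM highest final.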

Molecules are shown by their SMILES. Where “and” joins values, the source holds several entries; their conditions need not be identical. Equal values may be shown once. Records with an inconclusive call do not appear. Calls of active or inactive are those of the source. Unless noted, calls come from the whole dose curve; as a rule, active = well fitted curve in the direction sought with a large enough effect; inconclusive = small, poorly fitted or top-dose-only effect, or another doubt; inactive = no such curve, though single readings can be large; an effect the other way counts as inactive or inconclusive.

As for `CC1(N2CCC(n3c([C@@H]4CCCNC4)nc4ccccc43)CC2)CCCCCCC1`, the Potency in the experiment on CAOV3 is 8.91 µM (active); in the experiment on Es-2, 22.4 µM (active); with JEG-3, 11.2 µM (active); with OV90 it was 12.6 µM (active); in the experiment on PA-1 it was 15.8 µM (active); with Tov112D, 22.4 µM (active).

On to `ClC1=C(Cl)[C@]2(Cl)[C@@H]3[C@@H]4C[C@@H]([C@H]5O[C@@H]45)[C@@H]3[C@@]1(Cl)C2(Cl)Cl`, for which the Potency entry in the experiment with C33A, with CASKI, in the experiment with Es-2, in the experiment on HeLa, with Hek293T and in the experiment with JEG-3 was “inactive” each time. Also, the Potency result with PA-1, in the experiment with Tov-21-G, in the experiment on Tov112D and in the experiment with astro was “inactive” in each case.

For the molecule `S=C(SSC(=S)N1CCCCC1)N1CCCCC1`, the Potency result (with CASKI; in the experiment on HeLa; in experiment [1]; in the experiment with astro) was “inactive” throughout. The Potency is 17.8 µM (active) in the experiment with Hek293T, 10 µM (active) with OV90, 3.98 µM (active) with SKOV3 and 14.1 µM (active) in the experiment on Tov112D.

As to `COc1nn(CSP(=S)(OC)OC)c(=O)s1`, the Potency entry in the experiment on C33A, in the experiment on CASKI, in the experiment on HeLa, in the experiment on Hek293T, in the experiment on JEG-3 and with OV90 was “inactive” throughout. Moreover, in experiment [2], the max response is -6.79% (inactive). For the same molecule, the molecule was classed as inactive in experiment [3].

For the molecule `CC(C)NC(C)Cc1ccc(I)cc1` (configuration not stated), the Potency result in the experiment on astro is “inactive”.

`NC(=O)CN1CC(O)CC1=O` (configuration not stated): the Potency result (in [1]; with astro) was “inactive” throughout.

Take `CC(C)(O)C(=O)Nc1ccc([N+](=O)[O-])c(C(F)(F)F)c1`: the max response in [2] was -13.9% (inactive).

`CN[C@@H]1C[C@@H](c2ccc(Cl)c(Cl)c2)c2ccccc21`: the Potency in the experiment on astro is 20 µM (active). Also, the activity change, negative = inhibition was -7.12% (inactive) in [4] (HiBiT) and -20.4% (inactive) in experiment [4] (Viability).

With `Clc1cnc(Oc2ccc(Oc3ncc(Cl)cc3Cl)cc2)c(Cl)c1`, the max response in [2] was 9.03% (inactive). Moreover, the result in experiment [3] was inactive.

Take `c1ccc(C2(c3ccccc3)CC2C2=NCCN2)cc1` (configuration not stated): the Potency result (in experiment [1]; with astro) was “inactive” in each case.

Consider `Nc1ccc(N=Nc2ccccc2)cc1`, for which the Potency in the experiment on CAOV3 was 35.5 µM (active); in the experiment on OV90, 39.8 µM (active). In [1], the Potency entry is “inactive”.

Take `CCN1CCN(C(=O)Cc2ccc(Nc3ncc(F)c(Nc4ccc(C(=O)Nc5ccccc5Cl)cc4)n3)cc2)CC1`: the Potency entry with C33A, with CASKI, in the experiment with JEG-3 and in the experiment on OV90 was “inactive” in each case. Moreover, the Potency in the experiment on HeLa is 8.91 µM (active); with Hek293T, 25.1 µM (active); in the experiment on PA-1, 25.1 µM (active); in the experiment with SKOV3 it was 15.8 µM (active); in the experiment with Tov-21-G it was 28.2 µM (active); in the experiment on Tov112D it was 2.51 µM (active). For the same molecule, in experiment [4] (HiBiT), the Potency is 14 µM (active).

With `Nc1ccc([N+](=O)[O-])cc1`, the Potency entry in the experiment with C33A, in the experiment on CAOV3, in the experiment on CASKI, with HeLa, in the experiment on Hek293T and in the experiment on JEG-3 was “inactive” each time. In addition, the Potency result in the experiment with OV90, in the experiment with PA-1, with Tov-21-G, in the experiment with Tov112D and in the experiment on astro was “inactive” each time. Further, the max response in [2] was -0.553% (inactive). The outcome in experiment [3] was inactive.

Take `C[C@]12N[C@H](Cc3ccccc31)c1ccccc12`: the Potency entry (in [1]; in the experiment on astro) was “inactive” each time.

With `C[N+](C)(C)CC(=O)O`, the Potency entry (in experiment [1]; in the experiment on astro) was “inactive” each time.

With `CCOP(=O)(NC(C)C)Oc1ccc(SC)c(C)c1` (configuration not stated), the Potency result in the experiment with C33A, with CAOV3, in the experiment with CASKI, in the experiment on Es-2, in the experiment on HeLa and with Hek293T was “inactive” each time. For the same molecule, the Potency result (with JEG-3; in the experiment on PA-1; in the experiment with Tov-21-G; in the experiment on Tov112D; in [1]; in the experiment on astro) was “inactive” in each case. Besides, in [2], the max response is 6.18% (inactive) and 2.21% (inactive).

With `CCCN(CCC)c1c([N+](=O)[O-])cc(S(N)(=O)=O)cc1[N+](=O)[O-]`, the Potency is 35.5 µM (active) in the experiment with C33A and 31.6 µM (active) in the experiment on astro. In addition, the Potency result with JEG-3 is “inactive”.

For the molecule `NC1=NC(=O)N2CC12` (configuration not stated), the Potency entry (in experiment [1]; in the experiment with astro) was “inactive” in each case.

For the molecule `CCCN1CCC[C@H](c2cccc(O)c2)C1`, the Potency result (in [1]; in the experiment with astro) was “inactive” each time.

On to `CCCCCC[C@H]1C(=O)O[C@H](C)[C@H](NC(=O)c2cccc(NC=O)c2O)C(=O)O[C@@H](C)[C@@H]1OC(=O)CC(C)C`, for which the results for the activity change, negative = inhibition in [4] (HiBiT) and in [4] (Viability) were -17.2% (inactive) and -10.9% (inactive), respectively. Besides, the result in experiment [3] was inactive.
